Measurements published in PubChem BioAssay (Tox21).
Records with an inconclusive call do not appear. Activity calls are given as the source filed them. Unless noted, the call rests on the fitted dose curve.

Key:
[1] = Nuclear factor erythroid 2-related factor 2/antioxidant responsive element (Nrf2/ARE) small molecule agonists: qHTS cell viability counter screen in human keratinocytes (AID 1919968; active means well fitted curve in the direction sought with a large enough effect in the repeat runs; an effect the other way counts as inactive or inconclusive; further: nearly all actives have a fitted effect of over 55% in size)
Summary of the method: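 In human HaCaT keratinocytes stably expressing an ARE-driven luciferase, compound exposure lasted 23 h at 37 C under 5% CO2. Viable cells are quantified with a protease-based fluorogenic reagent (CellTiter-Fluor) read 1 h after addition.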

[2] = molecular target: Gonadotropin-releasing hormone receptor (Homo sapiens) (UniProt P30968); assay: Human gonadotropin-releasing hormone receptor (GnRHR) small molecule agonists, calcium flux assay in GnRHR-HEK293 cells (AID 1920063); further: nearly all actives have a fitted effect of over 35% in size
Summary of the method: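 Intracellular calcium rise is the read-out: engineered human GnRHR HEK293 cells, dye-loaded, are exposed to DMSO-dissolved compounds and fluorescence at Ex/Em 480/540 is tracked for 3 min.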

[3] = molecular target: KiSS-1 receptor (Homo sapiens) (UniProt Q969F8); assay: Human kisspeptin (KISS1R) small molecule agonists, calcium flux assay in KISS1R-HEK293 cells (AID 1920064; active means well fitted curve in the direction sought with a large enough effect in the repeat runs; an effect the other way counts as inactive or inconclusive)
Summary of the method: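 Concentration-response testing used 15 concentrations in triplicate on human KISS1R-expressing HEK293 cells. Calcium-dependent fluorescence (Ex/Em 480/540) was followed kinetically for 3 min after compound transfer.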

[4] = G protein-coupled receptor (GPCR) small molecule agonists, calcium flux assay: HEK293 wild type cell line counter screen (AID 1920065)
Summary of the method: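 Fluorescence intensity signals activation. After overnight (18 h) culture and a 1 h calcium dye load at 37 C, compounds are added by pin tool and the plate read at 480/540 nm for 3 min in 1 s steps.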

[5] = p53 small molecule agonists, cell-based qHTS assay with rat liver microsomes (AID 1963578)
Summary of the method: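 Cells carrying a p53 response element–beta-lactamase reporter were plated and rested 5 h, then dosed with compound in DMSO plus rat liver microsomes and NADPH, each at 0.5 mg/mL final. After 16 h at 37 C, LiveBLAzer substrate was added for 2 h.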

[6] = p53 small molecule agonists, cell-based qHTS assay with rat liver microsomes: qHTS cell viability counter screen (AID 1963580); further: nearly all actives have a fitted effect of over 45% in size
Summary of the method: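 Luminescent ATP readout (CellTiter-Glo, 30 min at room temperature) reports viability of p53RE-bla HCT-116 cells after 16 h at 37 C with test compounds under metabolic activation by rat liver microsomes and NADPH at 0.5 mg/mL final each.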

[7] = p53 small molecule agonists, cell-based qHTS assay: qHTS cell viability counter screen (AID 1963581); further: nearly all actives have a fitted effect of over 45% in size
Summary of the method: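 Luminescence from CellTiter-Glo, reflecting ATP content, serves as the cytotoxicity measure; it is taken after the 2 h reporter substrate step in HCT-116 p53RE-bla cells dosed for 16 h at 37 C.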

[8] = p53 small molecule agonists, cell-based qHTS assay (AID 1963582; active means well fitted activation curve with a large enough effect in the signal ratio in the repeat runs, not every such curve was filed as active; the % refers to the signal ratio)
Summary of the method: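 After plating, p53RE-bla cells sat 5 h in the incubator; compounds or DMSO vehicle were pinned in; a 16 h incubation at 37 C followed; FRET substrate was added and, 2 h later at RT, fluorescence was measured.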

[9] = molecular target: 5-hydroxytryptamine receptor 2A (Homo sapiens) (UniProt P28223); assay: 5-hydroxytryptamine receptor 2A (HTR2A) small molecule antagonists, cell-based qHTS assay (AID 1963586); further: nearly all actives have a fitted effect of over 45% in size
Summary of the method: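 CHO cells stably expressing human HTR2A were plated for 18 h at 37 C, then loaded with calcium dye for 1 h. Compounds were preincubated 5 min at room temperature before DOI (4 nM solution) was added. Kinetic fluorescence was read for 3 min.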

[10] = molecular target: 5-hydroxytryptamine receptor 2A (Homo sapiens) (UniProt P28223); assay: 5-hydroxytryptamine receptor 2A (HTR2A) small molecule agonists, cell-based qHTS assay (AID 1963587); further: nearly all actives have a fitted effect of over 30% in size
Summary of the method: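 HTR2A-CHO cells, plated 18 h at 37 C/5% CO2, dye-loaded 1 h at 37 C; compounds in DMSO added by pin tool (agonist mode). Intracellular calcium flux read as kinetic fluorescence on FDSS over 2 min at 1 s intervals.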

[11] = molecular target: Muscarinic acetylcholine receptor M1 (Homo sapiens) (UniProt P11229); assay: Cholinergic receptor muscarinic 1 (CHRM1) small molecule antagonists, cell-based qHTS assay (AID 1963588); further: nearly all actives have a fitted effect of over 40% in size
Summary of the method: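 Compounds were tested at 15 concentrations in three independent runs. Dye-loaded CHRM1-CHO cells were exposed 5 min at room temperature before stimulation by acetylcholine added at 50nM. Intracellular calcium was read kinetically on FDSS for 3 min.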

[12] = molecular target: Muscarinic acetylcholine receptor M1 (Homo sapiens) (UniProt P11229); assay: Cholinergic receptor muscarinic 1 (CHRM1) small molecule agonists, cell-based qHTS assay (AID 1963589); further: nearly all actives have a fitted effect of over 35% in size
Summary of the method: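 Fluorescent calcium dye reports M1 activation in stably transfected CHO cells. Compounds, 15 concentrations, added after 1 h dye loading at 37 C; kinetic reading at 1 sec intervals.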

[13] = cAMP Responsive Elements (CRE) small molecule agonists, cell-based qHTS assay (AID 1963590)
Summary of the method: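 Compound exposure lasted 3 h at 37 C/5% CO2 in CRE-bla HEK 293T cells grown in assay medium with 10% dialyzed FBS and 25 mM HEPES. Reporter signal came from LiveBLAzer B/G FRET substrate, 2 h, room temperature.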

[14] = cAMP Responsive Elements (CRE) small molecule antagonists, cell-based qHTS assay (AID 1963591; active means well fitted inhibition curve with a large enough effect in the signal ratio in the repeat runs, not every such curve was filed as active; the % refers to the signal ratio)
Summary of the method: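 Stimulation used NKH477 at a final 0.25 uM for 3 h in compound-treated CRE-bla HEK293T cells, seeded 18 h beforehand. Reporter activity was measured with LiveBLAzer B/G FRET substrate after 2 h at room temperature.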

[15] = molecular target: Beta-2 adrenergic receptor (Homo sapiens) (UniProt P07550); assay: Adrenergic beta2 receptor (ADRB2) small molecule antagonists, cell-based qHTS assay (AID 1963592); further: series mostly up to about 92 µM; nearly all actives have a fitted effect of over 50% in size
Summary of the method: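 Assay format: CHO-ADRB2 cells, 18-20hr seeding at 37C/5% CO2, then compound plus 1nM isoproterenol agonist mix for 0.5hr RT. Homogeneous time-resolved fluorescence cAMP detection after 1hr, expressed as 665/615 nm ratio.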

[16] = molecular target: Beta-2 adrenergic receptor (Homo sapiens) (UniProt P07550); assay: Adrenergic beta2 receptor (ADRB2) small molecule agonists, cell-based qHTS assay (AID 1963593);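 further: CHO cells stably overexpressing human ADRB2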
Summary of the method: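 CHO cells stably over-expressing ADRB2 were plated overnight at 37C, then dosed with compounds plus a stimulation mix containing 100uM IBMX and 25uM Ro-20-1724 for 0.5hr at room temperature. cAMP was measured by HTRF competition, 1hr.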

[17] = molecular target: D(2) dopamine receptor (Homo sapiens) (UniProt P14416); assay: Dopamine D2 receptor (DRD2) small molecule agonists, cell-based qHTS assay (AID 1963594); further: nearly all actives have a fitted effect of over 35% in size
Summary of the method: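 HEK293 cells stably expressing DRD2 were cultured 24 h at 37 C, then given Ro20-1724 (0.1 mM final) and compounds for 10 min at room temperature. NKH477 (200nM) was then added for 30 min. cAMP was read by HTRF.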

[18] = molecular target: D(2) dopamine receptor (Homo sapiens) (UniProt P14416); assay: Dopamine D2 receptor (DRD2) small molecule antagonists, cell-based qHTS assay (AID 1963595; active means well fitted inhibition curve with a large enough effect in the signal ratio in the repeat runs, with a control signal flat; the % refers to the signal ratio)
Summary of the method: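 Antagonist mode in DRD2-HEK293 cells: after compound addition with 0.1 mM Ro20-1724, cells received quinpirole (12 nM) and NKH477 (200 nM) for 30 min at room temperature; HTRF cAMP read after 1 h detection.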

[19] = p53 small molecule agonists, cell-based qHTS assay with human liver microsomes: qHTS cell viability counter screen (AID 1963579); further: nearly all actives have a fitted effect of over 45% in size
Summary of the method: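 Cytotoxicity counter screen: p53RE-bla, 4,000 cells/well; 5 h settle, 37 C/5% CO2; cpd + HLM 0.5 mg/mL + NADPH 0.5 mg/mL (final); 16 h, 37 C; CellTiter-Glo, 30 min RT, luminescence.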
On the % scale 0 is the no-effect control and ±100 the full control effect.

Chain of Muscarinic acetylcholine receptor M1 (Homo sapiens) (P11229 whole entry, looked up): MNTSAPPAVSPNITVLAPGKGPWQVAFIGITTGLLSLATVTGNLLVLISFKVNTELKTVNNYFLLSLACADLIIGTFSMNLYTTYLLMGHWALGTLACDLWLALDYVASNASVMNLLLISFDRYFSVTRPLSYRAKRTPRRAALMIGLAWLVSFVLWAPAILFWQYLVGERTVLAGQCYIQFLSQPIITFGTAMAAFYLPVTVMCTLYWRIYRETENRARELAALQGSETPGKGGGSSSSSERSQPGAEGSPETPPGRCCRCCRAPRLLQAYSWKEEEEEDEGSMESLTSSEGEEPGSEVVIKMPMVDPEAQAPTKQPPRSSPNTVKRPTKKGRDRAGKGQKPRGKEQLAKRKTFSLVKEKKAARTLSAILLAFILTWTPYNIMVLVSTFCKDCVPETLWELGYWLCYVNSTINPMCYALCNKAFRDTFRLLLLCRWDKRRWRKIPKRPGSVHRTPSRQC
Chain of KiSS-1 receptor (Homo sapiens) (Q969F8 whole entry, looked up): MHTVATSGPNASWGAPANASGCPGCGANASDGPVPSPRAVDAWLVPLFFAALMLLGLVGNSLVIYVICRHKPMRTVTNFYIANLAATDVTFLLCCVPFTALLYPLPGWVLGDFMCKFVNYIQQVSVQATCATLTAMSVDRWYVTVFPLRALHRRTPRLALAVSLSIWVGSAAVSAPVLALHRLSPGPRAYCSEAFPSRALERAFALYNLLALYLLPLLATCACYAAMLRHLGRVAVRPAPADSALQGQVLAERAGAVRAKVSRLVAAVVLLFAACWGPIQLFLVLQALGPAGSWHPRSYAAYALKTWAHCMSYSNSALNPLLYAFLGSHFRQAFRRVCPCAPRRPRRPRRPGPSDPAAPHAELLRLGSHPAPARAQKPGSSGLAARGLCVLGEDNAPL
Chain of D(2) dopamine receptor (Homo sapiens) (P14416 whole entry, looked up): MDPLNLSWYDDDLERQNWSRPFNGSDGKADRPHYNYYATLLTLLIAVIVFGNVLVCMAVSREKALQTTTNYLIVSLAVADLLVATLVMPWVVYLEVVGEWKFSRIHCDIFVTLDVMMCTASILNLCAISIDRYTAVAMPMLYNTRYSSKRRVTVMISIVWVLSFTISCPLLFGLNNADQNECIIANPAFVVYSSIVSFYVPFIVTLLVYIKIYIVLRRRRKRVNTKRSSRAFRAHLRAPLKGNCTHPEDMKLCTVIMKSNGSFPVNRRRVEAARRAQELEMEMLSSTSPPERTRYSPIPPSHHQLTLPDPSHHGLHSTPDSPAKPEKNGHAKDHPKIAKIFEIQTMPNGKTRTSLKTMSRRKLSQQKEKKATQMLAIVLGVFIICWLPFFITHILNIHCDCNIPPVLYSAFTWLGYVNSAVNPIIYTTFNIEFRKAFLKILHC
Chain of Beta-2 adrenergic receptor (Homo sapiens) (P07550 whole entry, looked up): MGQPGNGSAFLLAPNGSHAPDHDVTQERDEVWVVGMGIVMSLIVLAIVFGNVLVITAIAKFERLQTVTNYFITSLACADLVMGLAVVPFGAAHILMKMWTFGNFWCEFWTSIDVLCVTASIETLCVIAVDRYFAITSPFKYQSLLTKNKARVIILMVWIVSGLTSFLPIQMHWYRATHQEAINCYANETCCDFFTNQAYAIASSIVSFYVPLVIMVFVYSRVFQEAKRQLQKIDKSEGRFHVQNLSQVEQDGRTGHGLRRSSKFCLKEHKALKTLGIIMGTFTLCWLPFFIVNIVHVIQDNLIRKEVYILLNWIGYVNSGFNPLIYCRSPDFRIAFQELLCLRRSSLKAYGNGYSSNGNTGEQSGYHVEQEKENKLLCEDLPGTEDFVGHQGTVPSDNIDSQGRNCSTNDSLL
Chain of 5-hydroxytryptamine receptor 2A (Homo sapiens) (P28223 whole entry, looked up): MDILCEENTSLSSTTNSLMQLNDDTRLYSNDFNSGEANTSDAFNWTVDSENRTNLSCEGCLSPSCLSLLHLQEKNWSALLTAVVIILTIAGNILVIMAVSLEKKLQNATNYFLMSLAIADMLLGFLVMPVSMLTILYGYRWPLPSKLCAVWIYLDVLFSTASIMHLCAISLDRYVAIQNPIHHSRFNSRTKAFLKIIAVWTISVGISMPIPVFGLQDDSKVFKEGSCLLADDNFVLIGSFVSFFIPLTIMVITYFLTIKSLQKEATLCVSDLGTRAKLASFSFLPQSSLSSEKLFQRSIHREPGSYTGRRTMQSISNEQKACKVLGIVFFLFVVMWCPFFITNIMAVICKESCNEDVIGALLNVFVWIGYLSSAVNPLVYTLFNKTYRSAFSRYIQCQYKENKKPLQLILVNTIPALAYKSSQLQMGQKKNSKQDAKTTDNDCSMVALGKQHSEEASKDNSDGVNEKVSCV
Chain of Gonadotropin-releasing hormone receptor (Homo sapiens) (P30968 whole entry, looked up): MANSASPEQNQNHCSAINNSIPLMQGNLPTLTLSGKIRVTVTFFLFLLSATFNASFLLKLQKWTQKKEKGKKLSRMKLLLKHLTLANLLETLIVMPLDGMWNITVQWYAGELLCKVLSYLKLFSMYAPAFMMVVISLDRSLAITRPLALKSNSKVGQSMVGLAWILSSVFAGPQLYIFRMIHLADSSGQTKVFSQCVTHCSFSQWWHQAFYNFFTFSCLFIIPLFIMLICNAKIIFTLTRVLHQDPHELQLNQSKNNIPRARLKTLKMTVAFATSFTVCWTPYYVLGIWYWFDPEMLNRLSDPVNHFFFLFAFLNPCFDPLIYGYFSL

CCCn1cc[n+](C)c1C
inactive: Potency [1] | Potency [2] | Potency [3] | Potency [4] | Potency [5] | Potency [6] | Potency [7] | Potency [8] | Potency [9] | Potency [10] | Potency [11] | Potency [12] | Potency [13] | Potency [14] | Potency [15] | Potency [16] | Potency [17] | Potency [18]

CCCCOCCOCCOCCOCCO
inactive: Potency [1] | Potency [2] | Potency [3] | Potency [4] | Potency [19] | Potency [6] | Potency [7] | Potency [9] | Potency [10] | Potency [11] | Potency [12] | Potency [13] | Potency [14] | Potency [15] | Potency [17] | Potency [18]

CC(CO)(CO)[N+](=O)[O-]
inactive: Potency [1] | Potency [2] | Potency [3] | Potency [4] | Potency [19] | Potency [6] | Potency [7] | Potency [9] | Potency [10] | Potency [11] | Potency [12] | Potency [14] | Potency [15] | Potency [16] | Potency [17] | Potency [18]

NC[C@H]1O[C@H](O[C@H]2[C@H](O)[C@@H](O[C@H]3O[C@H](CO)[C@@H](O)[C@H](N)[C@H]3O)[C@H](N)C[C@@H]2N)[C@H](O)[C@@H](O)[C@@H]1O
inactive: activity change, negative = cytotoxicity [1] 2.11% [at 8.39 µM] | activity change [2] -0.795% [at 5.22 µM, stronger effect = higher value] | activation [3] 3.49% [at 6.97 µM] | activation [4] -1.23% [at 5.23 µM] | activation [5] 6.15% [at 5.99 µM] | activity change, negative = cytotoxicity [19] 4.31% [at 5.99 µM] | activity change, negative = cytotoxicity [6] 3.51% [at 5.99 µM] | activity change, negative = cytotoxicity [7] 2.96% [at 5.99 µM] | activity change, negative = inhibition [14] -1.06% [at 8.39 µM] | activity change, negative = inhibition [15] 0.292% [at 8.39 µM] | activation [17] 0% [at 8.39 µM] | activity change, negative = inhibition [18] -3.37% [at 8.38 µM]

Cc1nn(C)c(Oc2ccccc2)c1/C=N/OCc1ccc(C(=O)OC(C)(C)C)cc1
inactive: Potency [1] | Potency [2] | Potency [3] | Potency [4] | Potency [5] | Potency [19] | Potency [6] | Potency [7] | Potency [9] | Potency [11] | Potency [12] | Potency [16] | Potency [17]

Nc1nc(Cl)cc(Cl)n1
inactive: Potency [1] | Potency [2] | Potency [3] | Potency [4] | Potency [19] | Potency [6] | Potency [7] | Potency [11] | Potency [12] | Potency [15] | Potency [17] | Potency [18]

CO[Si](C)(OC)OC
inactive: Potency [1] | Potency [2] | Potency [3] | Potency [4] | Potency [19] | Potency [6] | Potency [9] | Potency [10] | Potency [12] | Potency [13] | Potency [14] | Potency [15] | Potency [17] | Potency [18]

CCCCCCCCCCCCCCCCCBr
inactive: activity change, negative = cytotoxicity [1] 2.19% [at 19 µM] | activity change [2] 0.321% [at 11.8 µM, stronger effect = higher value] | activation [3] 0.212% [at 15.8 µM] | activation [4] -0.0398% [at 11.8 µM] | activity change, negative = cytotoxicity [19] 5.38% [at 13.5 µM] | activity change, negative = cytotoxicity [6] 0.54% [at 13.5 µM] | activity change, negative = cytotoxicity [7] 3.13% [at 13.5 µM] | activation [10] 0.832% [at 15.9 µM] | activity, negative = inhibition [11] 7.9% [at 12.6 µM] | activation [12] -0.0212% [at 15.8 µM] | activation [13] -0.0773% [at 19 µM] | activity change, negative = inhibition [14] -5.99% [at 18.9 µM] | activity change, negative = inhibition [15] 0.719% [at 19 µM] | activation [16] 8.09% [at 19 µM] | activation [17] -0.0433% [at 19 µM]

C=O
inactive: Potency [1] | Potency [2] | Potency [3] | Potency [4] | Potency [19] | Potency [6] | Potency [7] | Potency [9] | Potency [11] | Potency [12] | Potency [13] | Potency [14] | Potency [15] | Potency [17] | Potency [18]

COP(=O)(OC)OC(c1ccc(Cl)cc1)P(=O)(OC)OC (stereo not drawn)
inactive: Potency [1] | Potency [2] | Potency [3] | Potency [4] | Potency [19] | Potency [6] | Potency [7] | Potency [9] | Potency [10] | Potency [13] | Potency [14] | Potency [15] | Potency [17] | Potency [18]

CCCCCCC[N+](CC)(CC)CCCCc1ccc(Cl)cc1
inactive: Potency [1] | Potency [2] | Potency [3] | Potency [4] | Potency [19] | Potency [6] | Potency [7] | Potency [9] | Potency [10] | Potency [15] | Potency [18]

CCOC(=O)c1ccc(N(C)C)cc1
inactive: Potency [1] | Potency [2] | Potency [3] | Potency [4] | Potency [19] | Potency [6] | Potency [7] | Potency [9] | Potency [10] | Potency [12] | Potency [13] | Potency [14] | Potency [16] | Potency [17]

Oc1cccc(Nc2ccccc2)c1
inactive: Potency [1] | Potency [2] | Potency [3] | Potency [4] | Potency [19] | Potency [6] | Potency [7] | Potency [10] | Potency [11] | Potency [12] | Potency [13] | Potency [15] | Potency [17] | Potency [18]

CC1CCC(CO)CC1 (stereo not drawn)
inactive: Potency [1] | Potency [2] | Potency [3] | Potency [4] | Potency [19] | Potency [6] | Potency [7] | Potency [9] | Potency [10] | Potency [12] | Potency [14] | Potency [16] | Potency [17] | Potency [18]
